Measurements: the supplement of paper PMC11732987, “Enantioselective OTUD7B fragment discovery through chemoproteomics screening and high-throughput optimisation” (Communications Chemistry, 2025)

Tests used:
Test in all cases: log2 ratio of Biotin-Ahx-Ub-VS probe labelling (fragment/DMSO); higher = less target engagement (more negative = stronger competition), active = hit call of the paper (q ≤ 0.05, log2 ratio ≤ -1)
Conditions in all cases: compound concentration: 200 uM; treatment time: 3 h
USP34 = USP34 (UniProt Q70CQ2)
Chain of USP34 (Q70CQ2 whole entry, the tested form may be a part): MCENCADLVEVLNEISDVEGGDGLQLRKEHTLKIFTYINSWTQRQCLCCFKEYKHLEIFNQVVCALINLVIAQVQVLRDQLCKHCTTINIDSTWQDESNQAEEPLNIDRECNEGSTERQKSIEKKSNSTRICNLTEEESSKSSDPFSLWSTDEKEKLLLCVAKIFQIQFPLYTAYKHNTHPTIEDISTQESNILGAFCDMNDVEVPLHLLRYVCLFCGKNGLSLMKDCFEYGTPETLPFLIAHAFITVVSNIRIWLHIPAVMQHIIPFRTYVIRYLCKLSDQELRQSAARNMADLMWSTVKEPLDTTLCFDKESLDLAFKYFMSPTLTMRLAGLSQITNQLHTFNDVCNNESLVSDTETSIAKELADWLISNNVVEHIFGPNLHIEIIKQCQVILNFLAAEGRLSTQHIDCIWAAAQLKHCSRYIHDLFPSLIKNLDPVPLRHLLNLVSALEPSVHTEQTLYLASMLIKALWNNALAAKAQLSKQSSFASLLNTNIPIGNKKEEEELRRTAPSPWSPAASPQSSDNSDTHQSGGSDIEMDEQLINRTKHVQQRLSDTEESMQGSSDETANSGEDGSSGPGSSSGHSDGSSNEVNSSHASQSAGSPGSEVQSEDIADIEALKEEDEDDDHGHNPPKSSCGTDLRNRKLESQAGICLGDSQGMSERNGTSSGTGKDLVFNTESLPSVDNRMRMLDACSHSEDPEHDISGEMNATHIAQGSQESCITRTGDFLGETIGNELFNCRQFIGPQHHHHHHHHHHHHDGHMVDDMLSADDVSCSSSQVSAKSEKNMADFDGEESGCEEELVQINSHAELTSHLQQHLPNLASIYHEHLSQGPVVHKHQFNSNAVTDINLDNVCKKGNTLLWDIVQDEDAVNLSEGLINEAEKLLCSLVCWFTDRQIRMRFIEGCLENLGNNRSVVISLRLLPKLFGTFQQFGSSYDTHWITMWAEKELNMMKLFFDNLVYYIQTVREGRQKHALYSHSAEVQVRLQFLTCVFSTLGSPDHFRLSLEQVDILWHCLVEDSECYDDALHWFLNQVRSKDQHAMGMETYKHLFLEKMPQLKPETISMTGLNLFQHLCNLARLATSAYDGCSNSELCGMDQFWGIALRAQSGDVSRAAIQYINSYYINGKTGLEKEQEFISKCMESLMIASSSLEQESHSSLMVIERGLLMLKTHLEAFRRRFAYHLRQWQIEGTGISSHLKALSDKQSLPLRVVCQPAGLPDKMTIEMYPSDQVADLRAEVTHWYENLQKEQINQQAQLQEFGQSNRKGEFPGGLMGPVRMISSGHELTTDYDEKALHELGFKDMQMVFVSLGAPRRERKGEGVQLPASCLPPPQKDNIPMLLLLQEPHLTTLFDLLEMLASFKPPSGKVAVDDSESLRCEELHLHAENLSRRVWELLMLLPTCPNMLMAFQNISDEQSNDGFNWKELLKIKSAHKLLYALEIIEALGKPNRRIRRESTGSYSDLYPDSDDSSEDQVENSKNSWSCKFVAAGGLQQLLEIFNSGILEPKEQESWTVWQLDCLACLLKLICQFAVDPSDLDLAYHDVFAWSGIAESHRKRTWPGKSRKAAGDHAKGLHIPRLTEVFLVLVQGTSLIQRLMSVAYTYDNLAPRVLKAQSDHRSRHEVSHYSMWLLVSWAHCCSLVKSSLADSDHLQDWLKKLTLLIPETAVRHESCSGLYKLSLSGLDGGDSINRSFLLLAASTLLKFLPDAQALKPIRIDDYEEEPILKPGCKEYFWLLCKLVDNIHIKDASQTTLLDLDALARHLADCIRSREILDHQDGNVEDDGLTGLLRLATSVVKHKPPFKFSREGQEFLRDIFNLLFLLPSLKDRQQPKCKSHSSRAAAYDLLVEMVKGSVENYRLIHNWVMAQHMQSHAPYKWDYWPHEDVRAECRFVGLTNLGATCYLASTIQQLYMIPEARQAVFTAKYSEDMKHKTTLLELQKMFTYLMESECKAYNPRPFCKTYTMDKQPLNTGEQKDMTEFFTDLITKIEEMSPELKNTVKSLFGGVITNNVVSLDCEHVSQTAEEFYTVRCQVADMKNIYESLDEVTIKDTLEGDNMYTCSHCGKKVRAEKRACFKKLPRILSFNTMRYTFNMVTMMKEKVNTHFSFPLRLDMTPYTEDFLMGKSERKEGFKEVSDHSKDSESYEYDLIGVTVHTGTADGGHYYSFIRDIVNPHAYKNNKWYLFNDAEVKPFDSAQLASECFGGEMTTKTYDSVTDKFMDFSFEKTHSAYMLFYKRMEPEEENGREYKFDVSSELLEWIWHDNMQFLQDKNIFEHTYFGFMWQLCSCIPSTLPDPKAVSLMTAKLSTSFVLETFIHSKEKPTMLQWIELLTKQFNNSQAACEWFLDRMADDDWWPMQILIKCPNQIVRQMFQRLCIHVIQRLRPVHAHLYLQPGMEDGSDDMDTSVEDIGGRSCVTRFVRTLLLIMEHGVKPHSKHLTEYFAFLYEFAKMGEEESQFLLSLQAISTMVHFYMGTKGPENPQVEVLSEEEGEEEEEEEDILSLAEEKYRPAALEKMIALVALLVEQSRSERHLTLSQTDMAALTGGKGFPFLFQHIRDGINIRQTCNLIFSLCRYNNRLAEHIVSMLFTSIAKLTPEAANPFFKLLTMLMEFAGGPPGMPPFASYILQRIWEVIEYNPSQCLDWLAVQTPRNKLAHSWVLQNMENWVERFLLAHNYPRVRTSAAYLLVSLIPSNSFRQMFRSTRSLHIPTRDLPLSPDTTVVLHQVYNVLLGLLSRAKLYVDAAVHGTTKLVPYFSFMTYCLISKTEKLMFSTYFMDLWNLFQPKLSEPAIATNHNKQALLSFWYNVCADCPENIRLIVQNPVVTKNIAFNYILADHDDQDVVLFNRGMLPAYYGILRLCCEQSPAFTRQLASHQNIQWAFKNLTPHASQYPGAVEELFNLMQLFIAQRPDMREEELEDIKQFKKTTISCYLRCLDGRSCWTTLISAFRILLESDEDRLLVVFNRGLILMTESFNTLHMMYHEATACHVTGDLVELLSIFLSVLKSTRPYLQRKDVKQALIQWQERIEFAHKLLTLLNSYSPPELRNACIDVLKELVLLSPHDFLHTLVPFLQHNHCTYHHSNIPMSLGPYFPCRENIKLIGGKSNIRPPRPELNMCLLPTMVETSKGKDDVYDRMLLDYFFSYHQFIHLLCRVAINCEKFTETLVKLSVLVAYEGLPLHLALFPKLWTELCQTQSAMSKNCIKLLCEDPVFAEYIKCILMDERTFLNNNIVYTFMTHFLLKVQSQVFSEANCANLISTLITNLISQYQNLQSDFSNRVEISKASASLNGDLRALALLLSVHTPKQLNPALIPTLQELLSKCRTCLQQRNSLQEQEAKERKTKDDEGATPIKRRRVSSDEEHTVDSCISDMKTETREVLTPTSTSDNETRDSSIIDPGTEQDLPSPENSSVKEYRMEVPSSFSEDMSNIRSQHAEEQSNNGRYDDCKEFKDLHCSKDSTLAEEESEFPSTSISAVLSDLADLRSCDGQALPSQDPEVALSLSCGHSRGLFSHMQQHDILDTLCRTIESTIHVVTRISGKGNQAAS
Procedure, shortened: (§1)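 Triplicate samples of HEK293T lysate, 495 µg each, received fragment at 200 µM or vehicle for 3 h, followed by Biotin-Ahx-Ub-VS (0.5 µM final) for 1 h. After NeutrAvidin enrichment of labelled DUBs and LysC/trypsin digestion, peptides were run by diaPASEF LC-MS/MS. The values are average log2 fragment/vehicle ratios from global-median-normalised Spectronaut label-free quantities, tested by unpaired t-test on proteins having ≥2 unique peptides.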

USP36 = molecular target: T1, USP36 (UniProt Q9P275)
T1 sequence (whole entry): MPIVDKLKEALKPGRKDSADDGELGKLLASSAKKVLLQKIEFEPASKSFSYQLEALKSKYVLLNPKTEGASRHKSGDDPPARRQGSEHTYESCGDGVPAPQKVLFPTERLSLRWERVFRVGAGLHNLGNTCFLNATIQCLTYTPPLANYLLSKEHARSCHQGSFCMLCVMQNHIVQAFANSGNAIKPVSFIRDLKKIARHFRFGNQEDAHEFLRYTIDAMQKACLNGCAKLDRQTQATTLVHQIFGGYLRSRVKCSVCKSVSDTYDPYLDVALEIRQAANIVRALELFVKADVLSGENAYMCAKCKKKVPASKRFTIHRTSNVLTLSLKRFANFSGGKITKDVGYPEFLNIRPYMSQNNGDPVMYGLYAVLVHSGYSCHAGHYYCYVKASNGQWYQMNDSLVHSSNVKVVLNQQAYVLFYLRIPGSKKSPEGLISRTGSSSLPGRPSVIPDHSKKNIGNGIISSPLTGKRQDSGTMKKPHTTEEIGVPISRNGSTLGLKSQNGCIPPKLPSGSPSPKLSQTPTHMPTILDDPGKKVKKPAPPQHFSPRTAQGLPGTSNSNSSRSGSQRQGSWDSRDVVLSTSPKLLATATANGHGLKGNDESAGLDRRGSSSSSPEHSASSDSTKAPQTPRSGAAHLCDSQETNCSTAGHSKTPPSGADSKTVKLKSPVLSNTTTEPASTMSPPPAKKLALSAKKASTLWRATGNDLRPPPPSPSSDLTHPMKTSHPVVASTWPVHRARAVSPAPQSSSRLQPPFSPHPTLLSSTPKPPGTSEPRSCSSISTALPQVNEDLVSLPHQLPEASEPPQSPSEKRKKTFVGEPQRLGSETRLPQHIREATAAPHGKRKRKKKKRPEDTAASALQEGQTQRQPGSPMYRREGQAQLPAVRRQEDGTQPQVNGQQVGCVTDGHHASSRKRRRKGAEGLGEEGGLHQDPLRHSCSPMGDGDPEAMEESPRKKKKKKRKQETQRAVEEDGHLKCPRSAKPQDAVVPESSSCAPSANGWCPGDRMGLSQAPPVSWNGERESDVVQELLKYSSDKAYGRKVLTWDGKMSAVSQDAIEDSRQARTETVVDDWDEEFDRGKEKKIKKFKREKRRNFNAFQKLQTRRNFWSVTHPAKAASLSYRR
Procedure, shortened: as §1

USP38 = molecular target: T2, USP38 (UniProt Q8NB14)
T2 sequence (whole entry): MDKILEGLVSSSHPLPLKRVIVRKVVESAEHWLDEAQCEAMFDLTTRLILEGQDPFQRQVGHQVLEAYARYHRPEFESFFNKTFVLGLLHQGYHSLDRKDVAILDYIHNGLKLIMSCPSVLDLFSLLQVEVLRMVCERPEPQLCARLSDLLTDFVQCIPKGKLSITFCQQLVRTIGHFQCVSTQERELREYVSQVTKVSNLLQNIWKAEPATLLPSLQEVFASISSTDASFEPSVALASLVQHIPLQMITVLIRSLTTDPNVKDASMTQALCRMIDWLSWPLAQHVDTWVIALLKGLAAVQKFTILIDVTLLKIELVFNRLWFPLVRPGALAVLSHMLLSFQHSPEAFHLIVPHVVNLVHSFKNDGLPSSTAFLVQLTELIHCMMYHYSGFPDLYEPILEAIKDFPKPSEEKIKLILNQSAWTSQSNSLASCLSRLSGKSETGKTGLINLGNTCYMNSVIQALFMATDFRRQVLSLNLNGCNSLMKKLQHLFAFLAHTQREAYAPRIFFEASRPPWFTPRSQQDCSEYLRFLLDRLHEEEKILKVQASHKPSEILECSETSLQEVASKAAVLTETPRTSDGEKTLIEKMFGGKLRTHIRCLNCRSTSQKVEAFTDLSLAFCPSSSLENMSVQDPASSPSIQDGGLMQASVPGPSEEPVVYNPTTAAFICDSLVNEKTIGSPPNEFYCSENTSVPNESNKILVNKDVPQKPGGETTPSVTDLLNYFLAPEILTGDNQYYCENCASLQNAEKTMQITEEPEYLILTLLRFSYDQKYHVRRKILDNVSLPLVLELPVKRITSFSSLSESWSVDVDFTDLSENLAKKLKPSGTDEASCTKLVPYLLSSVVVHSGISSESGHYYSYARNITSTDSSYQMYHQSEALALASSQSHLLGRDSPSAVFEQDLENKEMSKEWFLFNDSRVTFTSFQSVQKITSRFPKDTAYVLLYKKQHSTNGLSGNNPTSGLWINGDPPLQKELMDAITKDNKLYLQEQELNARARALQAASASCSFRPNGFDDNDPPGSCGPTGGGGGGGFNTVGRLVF
Procedure, shortened: as §1

USP39 = molecular target: T3, USP39 (UniProt Q53GS9)
T3 sequence (whole entry): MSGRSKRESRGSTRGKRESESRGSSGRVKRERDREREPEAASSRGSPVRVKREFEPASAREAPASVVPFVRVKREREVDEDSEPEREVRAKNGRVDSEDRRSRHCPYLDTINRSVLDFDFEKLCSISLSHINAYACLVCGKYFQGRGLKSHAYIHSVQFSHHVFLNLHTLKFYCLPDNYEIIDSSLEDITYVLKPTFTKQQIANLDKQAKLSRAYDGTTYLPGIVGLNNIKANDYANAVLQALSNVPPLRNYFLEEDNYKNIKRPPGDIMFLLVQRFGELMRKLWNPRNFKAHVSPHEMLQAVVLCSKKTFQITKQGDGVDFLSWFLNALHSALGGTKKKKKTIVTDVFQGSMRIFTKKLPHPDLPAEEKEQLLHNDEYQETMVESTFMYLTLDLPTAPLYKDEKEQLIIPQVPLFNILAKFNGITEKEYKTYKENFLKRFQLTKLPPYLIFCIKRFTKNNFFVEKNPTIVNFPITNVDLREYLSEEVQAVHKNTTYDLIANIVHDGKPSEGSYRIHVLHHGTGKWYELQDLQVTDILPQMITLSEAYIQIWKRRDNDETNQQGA
Procedure, shortened: as §1

USP4 = molecular target: T4, USP4 (UniProt Q13107)
T4 sequence (whole entry): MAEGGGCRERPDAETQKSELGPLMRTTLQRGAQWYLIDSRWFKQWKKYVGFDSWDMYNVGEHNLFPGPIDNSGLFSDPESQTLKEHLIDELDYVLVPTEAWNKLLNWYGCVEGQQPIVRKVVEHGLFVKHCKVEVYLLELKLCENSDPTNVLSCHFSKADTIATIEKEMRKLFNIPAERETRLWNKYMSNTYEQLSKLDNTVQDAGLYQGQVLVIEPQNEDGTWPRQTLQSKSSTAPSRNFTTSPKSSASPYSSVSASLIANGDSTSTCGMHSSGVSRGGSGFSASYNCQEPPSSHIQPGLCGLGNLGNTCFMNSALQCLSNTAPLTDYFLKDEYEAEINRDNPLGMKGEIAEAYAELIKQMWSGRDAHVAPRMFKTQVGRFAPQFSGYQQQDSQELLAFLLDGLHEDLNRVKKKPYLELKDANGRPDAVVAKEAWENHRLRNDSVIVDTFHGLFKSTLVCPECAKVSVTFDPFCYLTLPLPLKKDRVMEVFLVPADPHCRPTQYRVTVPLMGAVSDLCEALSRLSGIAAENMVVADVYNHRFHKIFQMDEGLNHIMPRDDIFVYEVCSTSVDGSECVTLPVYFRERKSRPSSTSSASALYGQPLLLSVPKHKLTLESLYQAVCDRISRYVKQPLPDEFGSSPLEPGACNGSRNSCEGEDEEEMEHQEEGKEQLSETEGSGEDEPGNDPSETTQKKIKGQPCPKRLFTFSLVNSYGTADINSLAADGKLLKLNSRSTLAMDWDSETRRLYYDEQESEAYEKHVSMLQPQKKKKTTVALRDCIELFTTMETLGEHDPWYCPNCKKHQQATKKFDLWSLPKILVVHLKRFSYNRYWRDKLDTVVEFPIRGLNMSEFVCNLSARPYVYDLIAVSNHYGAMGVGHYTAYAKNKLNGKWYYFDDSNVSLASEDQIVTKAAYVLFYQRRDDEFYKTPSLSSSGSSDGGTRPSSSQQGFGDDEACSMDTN
Procedure, shortened: as §1

Measured: log2 ratio of Biotin-Ahx-Ub-VS probe labelling

O=C(CCl)N1CCN(c2nc3ccccc3o2)CC1
inactive: USP34 -0.0431 | USP36 -0.047 | USP38 -0.41 | USP39 -0.00936 | USP4 -0.445
